Results as given in PubChem BioAssay.
Active and inactive are the calls of the source.

Experiments:
Albumin (Bos taurus) = Albumin (Bos taurus) (UniProt P02769); assay: bovine serum albumin binders on microarray, profiling panel, artefact control for SMM control protein annotation, biochemical, small-molecule microarray, Alexa647 label, 635/667 nm fluorescence (AID 1118); settings: BSA-A647 binding, fluorescence 635 nm, higher = more signal;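 also: score merges 667 nm emission intensity and signal-to-noise per printed compound spot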
Albumin (Bos taurus), sequence (P02769 whole entry, looked up): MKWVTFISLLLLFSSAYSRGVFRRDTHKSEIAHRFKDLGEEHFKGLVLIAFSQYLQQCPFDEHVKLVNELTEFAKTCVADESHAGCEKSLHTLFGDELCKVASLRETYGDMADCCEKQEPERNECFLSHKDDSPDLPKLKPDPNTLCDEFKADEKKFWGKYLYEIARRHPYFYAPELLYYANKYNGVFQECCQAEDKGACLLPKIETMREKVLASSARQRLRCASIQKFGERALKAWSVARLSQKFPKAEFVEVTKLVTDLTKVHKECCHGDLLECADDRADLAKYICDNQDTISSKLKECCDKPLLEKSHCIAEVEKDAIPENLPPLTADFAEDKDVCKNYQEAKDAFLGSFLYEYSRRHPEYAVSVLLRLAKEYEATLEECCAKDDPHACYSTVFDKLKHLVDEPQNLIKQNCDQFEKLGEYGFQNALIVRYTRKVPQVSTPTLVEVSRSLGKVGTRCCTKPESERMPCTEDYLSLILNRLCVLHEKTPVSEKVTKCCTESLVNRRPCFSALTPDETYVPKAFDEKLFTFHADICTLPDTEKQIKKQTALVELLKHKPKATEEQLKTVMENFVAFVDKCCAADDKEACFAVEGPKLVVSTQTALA

[1] = small-molecule microarray binders of probe aXIP, primary screen, biochemical, NeuroSMM set, 635/667 nm fluorescence (AID 1119); settings: higher = more signal, called active from +8 up or from −8 down;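 also: probe is the protein aXip251-270 applied at 1 µg/mL to compound-printed slides; binding of probe to printed compounds measured as 667 nm fluorescence plus signal to noise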
[2] = small-molecule binders of probe aNOTCH3, primary screen, biochemical, small-molecule microarray, 635/667 nm fluorescence (AID 1120); settings: higher = more signal;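 also: probe is a biotin-tagged antibody raised against NOTCH3 rather than NOTCH3 protein; score merges spot fluorescence near 667 nm with spot signal to noise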
[3] = small-molecule binders of probe aNOTCH2, primary screen, biochemical, small-molecule microarray, 635/667 nm fluorescence (AID 1121); settings: higher = more signal;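 also: score merges feature fluorescence read at 667 nm with its signal to noise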
[4] = biological target: Carbonic anhydrase 2 (Homo sapiens) (UniProt P00918); assay: CAII small-molecule binders, profiling panel, biochemical, small-molecule microarray, Alexa647-labelled CAII (AID 1122); settings: CAII-A647 binding fluorescence, higher = more signal
[5] = COS7 lysate on small-molecule microarray, probe aHis, 635 nm (AID 1123); settings: COS7 cell lysate, fluorescence, higher = more signal;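 also: z-score combines 667nm fluorescence intensity with signal-to-noise per printed compound spot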
[6] = compound binding in COS7 lysate, probe aLAP1, primary screen, cell lysate, small-molecule microarray (AID 1124); settings: probe aLAP1, fluorescence, higher = more signal;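 also: lysate comes from COS7 cells expressing LAP1 and is applied at 0.3 µg/mL; score merges spot fluorescence near 667 nm with signal-to-noise over triplicate slides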
Sam68 (KHDRBS1) = assay: Sam68 small-molecule binders, primary screen, biochemical, small-molecule microarray, 635 nm fluorescence (AID 1125); settings: small-molecule microarray binding, higher = more signal;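 also: score merges 667 nm channel intensity with signal to noise over triplicate slides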
[7] = test system: Chordin-like protein 2 (CHRDL2); assay: CHRDL2 small-molecule binders, primary screen, biochemical, small-molecule microarray, 635 nm fluorescence (AID 1126); settings: small-molecule microarray binding, fluorescence 635 nm; higher = more signal;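 also: printed compound slides probed with Chrdl2 protein at 4 µg/mL for 1 h at 4 C; score merges 667 nm emission intensity with signal to noise over three replicate slides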
[8] = biological target: Concanavalin-A (Canavalia ensiformis) (UniProt P02866); assay: ConA small-molecule binders, primary screen, artefact control for SMM control protein annotation, biochemical, small-molecule microarray, Alexa647 label, 635 nm (AID 1127); settings: ConA-A647 binding fluorescence, higher = more signal;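 also: z combines 667 nm emission intensity with signal-to-noise across three replicate slides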
Concanavalin-A (Canavalia ensiformis), sequence (P02866 whole entry, looked up): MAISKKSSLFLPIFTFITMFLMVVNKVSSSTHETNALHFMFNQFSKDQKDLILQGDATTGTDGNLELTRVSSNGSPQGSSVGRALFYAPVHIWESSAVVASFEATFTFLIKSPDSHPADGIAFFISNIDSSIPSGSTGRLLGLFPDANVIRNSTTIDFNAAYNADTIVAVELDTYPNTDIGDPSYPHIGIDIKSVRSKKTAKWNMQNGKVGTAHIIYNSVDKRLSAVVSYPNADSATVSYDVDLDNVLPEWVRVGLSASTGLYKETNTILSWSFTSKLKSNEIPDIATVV

[9] = anti-His antibody binders, primary screen, artefact control for SMM control protein annotation, biochemical, small-molecule microarray, 635 nm fluorescence (AID 1128); settings: anti-His Alexa647 antibody binding, higher = more signal;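 also: score merges feature fluorescence with signal-to-noise for each printed compound spot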
[10] = test system: Human papillomavirus type 1a E7 protein (residues 1-88); assay: HPV1a E7 small-molecule binders, primary screen, biochemical, small-molecule microarray, residues 1-88, 635 nm (AID 1129); settings: small-molecule microarray binding, fluorescence 635 nm; higher = more signal
[11] = biological target: Focal adhesion kinase 1 (Homo sapiens) (UniProt Q05397); assay: small-molecule microarray binders of FAK, primary screen, biochemical, 635/667 nm fluorescence, BSA, DTT (AID 1130); settings: PTK2 binding, 635 nm fluorescence, higher = more signal;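 also: composite of spot emission at 667 nm and signal to noise over triplicate slides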
Focal adhesion kinase 1 (Homo sapiens), sequence (Q05397 whole entry, looked up): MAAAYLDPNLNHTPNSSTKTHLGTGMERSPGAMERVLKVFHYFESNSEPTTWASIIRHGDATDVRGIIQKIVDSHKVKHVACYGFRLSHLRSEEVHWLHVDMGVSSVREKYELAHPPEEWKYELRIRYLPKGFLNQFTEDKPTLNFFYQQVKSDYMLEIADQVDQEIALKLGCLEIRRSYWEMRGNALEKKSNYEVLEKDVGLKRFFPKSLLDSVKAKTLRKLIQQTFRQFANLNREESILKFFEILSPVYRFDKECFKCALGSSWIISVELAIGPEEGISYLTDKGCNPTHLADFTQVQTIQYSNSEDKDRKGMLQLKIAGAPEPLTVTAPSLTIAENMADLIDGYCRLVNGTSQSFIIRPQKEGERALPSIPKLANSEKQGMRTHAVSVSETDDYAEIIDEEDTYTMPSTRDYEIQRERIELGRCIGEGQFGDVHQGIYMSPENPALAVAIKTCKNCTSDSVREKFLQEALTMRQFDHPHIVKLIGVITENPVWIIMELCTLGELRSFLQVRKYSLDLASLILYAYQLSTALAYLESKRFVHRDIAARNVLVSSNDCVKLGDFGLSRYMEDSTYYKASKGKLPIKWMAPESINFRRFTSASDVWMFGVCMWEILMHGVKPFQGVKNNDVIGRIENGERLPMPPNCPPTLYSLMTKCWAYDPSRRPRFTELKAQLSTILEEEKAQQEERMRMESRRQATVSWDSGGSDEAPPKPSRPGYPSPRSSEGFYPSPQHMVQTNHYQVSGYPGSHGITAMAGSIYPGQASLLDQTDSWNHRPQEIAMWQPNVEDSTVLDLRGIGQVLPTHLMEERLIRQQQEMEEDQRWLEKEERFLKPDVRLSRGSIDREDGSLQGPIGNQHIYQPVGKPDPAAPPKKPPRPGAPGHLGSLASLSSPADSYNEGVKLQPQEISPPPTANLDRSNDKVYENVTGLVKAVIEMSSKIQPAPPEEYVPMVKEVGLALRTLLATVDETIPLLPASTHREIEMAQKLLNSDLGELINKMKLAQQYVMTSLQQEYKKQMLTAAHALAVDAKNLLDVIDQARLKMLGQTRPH

[12] = test system: Fibrinogen (Alexa647-labelled); assay: fibrinogen binders on compound microarrays, profiling panel, artefact control for SMM control-protein annotation, biochemical, small-molecule microarray, 635/667 nm fluorescence (AID 1131); settings: fibrinogen-A647 binding fluorescence, higher = more signal;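 also: z-score merges 667 nm fluorescence with per-spot signal-to-noise over triplicate slides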
[13] = biological target: Follistatin (Homo sapiens) (UniProt P19883); assay: follistatin binders on small-molecule microarrays, primary screen, biochemical, small-molecule microarray, 635/667 nm fluorescence (AID 1132); settings: FST binding, 635 nm fluorescence, higher = more signal
Follistatin (Homo sapiens), sequence (P19883 whole entry, looked up): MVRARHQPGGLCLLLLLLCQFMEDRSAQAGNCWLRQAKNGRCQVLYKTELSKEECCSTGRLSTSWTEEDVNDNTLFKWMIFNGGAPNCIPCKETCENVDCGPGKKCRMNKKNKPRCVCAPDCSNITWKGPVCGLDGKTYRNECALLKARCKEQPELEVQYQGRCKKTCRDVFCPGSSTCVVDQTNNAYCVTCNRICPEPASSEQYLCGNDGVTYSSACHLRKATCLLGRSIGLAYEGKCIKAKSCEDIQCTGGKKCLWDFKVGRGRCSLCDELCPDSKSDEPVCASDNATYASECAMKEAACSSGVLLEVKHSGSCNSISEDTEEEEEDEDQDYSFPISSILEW

[14] = biological target: Fibroblast growth factor 2 (Homo sapiens) (UniProt P09038); assay: FGF2 binders on small-molecule microarrays, primary screen, biochemical, small-molecule microarray, 635/667 nm fluorescence (AID 1133); settings: small-molecule microarray binding, FGF2, fluorescence 635/667; higher = more signal
Fibroblast growth factor 2 (Homo sapiens), sequence (P09038 whole entry, looked up): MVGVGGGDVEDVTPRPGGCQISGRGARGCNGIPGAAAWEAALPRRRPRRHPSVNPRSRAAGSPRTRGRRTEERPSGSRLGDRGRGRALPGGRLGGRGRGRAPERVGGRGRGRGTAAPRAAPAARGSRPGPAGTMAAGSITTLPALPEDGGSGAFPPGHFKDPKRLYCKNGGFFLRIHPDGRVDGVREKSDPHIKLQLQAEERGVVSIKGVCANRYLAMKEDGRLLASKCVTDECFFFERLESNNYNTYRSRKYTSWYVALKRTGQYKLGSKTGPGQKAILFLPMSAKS

[15] = mitochondrial membrane potential change in A549 cells, profiling panel, cell-based, JC-1 fluorescence, basal, 24 h, 100 nL (AID 1138); settings: higher = more signal;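 also: A549 lung adenocarcinoma cells under basal conditions with no added stimulus; test concentration not given here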
Lefty1 = Lefty1 binders on small-molecule microarrays, primary screen, biochemical, small-molecule microarray, 635/667 nm fluorescence (AID 1139); settings: small-molecule microarray binding, fluorescence 635/667; higher = more signal
[16] = test system: wheat germ agglutinin (Triticum aestivum), Alexa647-labelled; assay: wheat germ agglutinin binders on compound microarrays, profiling panel, artefact control for SMM control-protein annotation, biochemical, small-molecule microarray, 635/667 nm fluorescence (AID 1140); settings: WGA-A647 binding, 635 nm fluorescence, higher = more signal;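 also: score merges 667 nm feature emission with signal to noise over triplicate slides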
[17] = biological target: Luciferin 4-monooxygenase (Photinus pyralis) (UniProt P08659); assay: firefly luciferase enzyme inhibitors, primary screen, biochemical, luminescence, purified enzyme, 2006 set (AID 1141); settings: SteadyGlo luminescence, 30 min, higher = more signal, called active from +8 up or from −8 down;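 also: cell-free assay with purified firefly luciferase at 100 ng per well in PBS; test concentration not given here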
Luciferin 4-monooxygenase (Photinus pyralis), sequence (P08659 whole entry, looked up): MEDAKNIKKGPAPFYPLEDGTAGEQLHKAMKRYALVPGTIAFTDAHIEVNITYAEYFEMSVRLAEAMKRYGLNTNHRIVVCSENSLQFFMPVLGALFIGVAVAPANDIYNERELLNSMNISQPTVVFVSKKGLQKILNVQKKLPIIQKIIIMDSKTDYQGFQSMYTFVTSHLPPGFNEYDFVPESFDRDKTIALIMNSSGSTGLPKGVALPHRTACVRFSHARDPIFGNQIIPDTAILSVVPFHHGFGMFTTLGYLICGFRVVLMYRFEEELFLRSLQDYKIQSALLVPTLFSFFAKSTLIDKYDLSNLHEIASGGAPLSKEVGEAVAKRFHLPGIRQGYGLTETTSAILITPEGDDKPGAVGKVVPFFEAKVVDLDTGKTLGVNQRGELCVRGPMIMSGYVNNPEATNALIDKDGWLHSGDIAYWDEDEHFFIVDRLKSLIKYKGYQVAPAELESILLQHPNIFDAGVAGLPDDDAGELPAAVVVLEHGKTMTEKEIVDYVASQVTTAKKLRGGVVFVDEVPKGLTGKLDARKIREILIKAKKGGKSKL

SMILES | composite z-score (Albumin (Bos taurus)) | composite Z-score [1] | composite z-score [2] | composite z-score [3] | composite z-score [4] | composite z-score [5] | composite z-score [6] | composite z-score (Sam68 (KHDRBS1)) | composite z-score [7] | composite z-score [8] | composite z-score [9] | composite z-score [10] | composite z-score [11] | composite z-score [12] | composite z-score [13] | composite z-score [14] | z-score [15] | composite z-score (Lefty1) | composite z-score [16] | z-score [17]
O=C1C2C=CC(C(O)c3ccc(Br)cc3)N(Nc3ccccc3)C2C(=O)N1c1ccccc1 (stereo not given) | 0.875 | -0.0127 (inactive) | 0.328 | 0.166 | 0.652 | 1.76 | 0.189 | 0.668 | 0.527 | 0.722 | 0.0876 | 1.14 | 0.081 | 0.572 | 0.52 | -0.364 | 0.0103 | -0.51 | 1.09 | 0.296 (inactive)
COc1ccc(C#Cc2ccc3c(c2)[C@]2(C(=O)N3)[C@H](C(=O)O)[C@H]3C(=O)O[C@H](c4ccccc4)[C@H](c4ccccc4)N3[C@@H]2c2ccc(OCCO)cc2)cc1 | 0.92 | 0.655 (inactive) | 0.364 | 0.0572 | 0.421 | 1.84 | 0.714 | 1.29 | 0.245 | 1.13 | 2.61 | 1.19 | 0.681 | 0.836 | 0.714 | 0.56 | -2.47 | 0.128 | 1.18 | -5.18 (inactive)
CC(C)N1C(=O)c2ccccc2[C@](C)(C(=O)O)[C@@H]1c1ccc(CO)cc1 | 0.401 | -0.158 (inactive) | -0.103 | 0.16 | 0.326 | 0.119 | 0.755 | -0.769 | -1.49 | -0.0545 | 0.181 | -1.44 | -0.0258 | -1.34 | -0.509 | -0.977 | -0.359 | -0.82 | -0.36 | 0.883 (inactive)
COCCOC(=O)N1C(=O)[C@@]2(c3cc(C#CC4(O)CCCCCC4)ccc31)[C@H](C(=O)N1CCc3cc(OC)c(OC)cc3C1)[C@H]1C(=O)O[C@H](c3ccccc3)[C@H](c3ccccc3)N1[C@@H]2c1ccccc1OCCO | -0.499 | 0.141 (inactive) | 0.382 | 0.0521 | 0.435 | 0.29 | 0.221 | 1.29 | 1.02 | 1.17 | 1.07 | 1.17 | 0.32 | 0.608 | 1.36 | 1.48 | -0.651 | 1.28 | 0.859 | -1.72 (inactive)
CN(C)C(=O)[C@@]1(CCC(=O)OC(C)(C)C)N=C(c2ccc(OCCCO)cc2)O[C@H]1c1ccccc1N=[N+]=[N-] | 1.03 | 0.0421 (inactive) | 0.315 | -0.0129 | 0.812 | 3.31 | 1.25 | 1.3 | -0.18 | 1.11 | 0.546 | 1.32 | 0.162 | 1.04 | 1.45 | 1.58 | 1.15 | 0.722 | 1.01 | -7.12 (inactive)
